BAZ2B inh: BAZ2B (human) inhibition; Potency, µM (series often up to 114 µM), without a hit: top-dose activity change, negative = inhibition, most hits filed as inhibitors; 360,000 compounds, 4.4% hits; AlphaScreen BAZ2B-H3K14Ac peptide displacement; also: potency is read from the fitted curve at half-maximal effect; % is scaled to controls: 0 for no effect and ±100 for the full control effect; nearly all actives have a fitted effect of over 60% in size
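Inhibition is scored as reduced AlphaScreen emission. The BAZ2B/b-H3(5-23)K14Ac complex (50 nM each) in PBS pH 7.4, 0.01% Tween-20 meets compound (up to 110 uM) for 30 min at RT before bead addition.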
Six1-Eya2 blk: blocks human Six1 binding to Eya2; AlphaScreen GST-Six1/His-Eya2 binding, biochemical; active compounds read low; activity change, % (no concentration beside the values); 360,000 compounds, 0.56% hits; in the data active = activity change below about -65%; inconclusive = mostly about -30% to -63%; also: % is scaled to controls: 0 for no effect and ±100 for the full control effect
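AlphaScreen with GST-Six1 and His-Eya2 (5X mix: 250 nM and 500 nM), glutathione donor and nickel acceptor beads; buffer 50 mM Tris pH 8.0, 300 mM NaCl, 1 mM TCEP; 1 h at 37 C in the dark.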
G9a block: inhibitors of human histone lysine methyltransferase G9a; Q96KQ7; G9a H3K9 monomethylation, AlphaScreen, 2 h; Potency, µM (top dose mostly 102 µM), inactives show at the highest dose activity, negative = inhibition, actives largely listed as inhibitors; 350,000 compounds, 8.8% hits; AID 504332; also: potency is read from the fitted curve at half-maximal effect; % is scaled to controls: 0 for no effect and ±100 for the full control effect; nearly all actives have a fitted effect of over 75% in size
Target sequence (Q96KQ7 913-1193 limits assumed): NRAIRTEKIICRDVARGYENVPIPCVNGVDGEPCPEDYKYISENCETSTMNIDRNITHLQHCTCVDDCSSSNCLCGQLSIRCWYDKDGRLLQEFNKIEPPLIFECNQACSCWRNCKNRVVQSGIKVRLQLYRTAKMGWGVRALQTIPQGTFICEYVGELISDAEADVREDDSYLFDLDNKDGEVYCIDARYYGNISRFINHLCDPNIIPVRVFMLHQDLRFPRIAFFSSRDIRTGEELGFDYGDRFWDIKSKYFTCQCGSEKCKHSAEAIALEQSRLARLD
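Compounds were preincubated with 20 nM G9a for 15 min, after which biotinylated H3K9 peptide (500 nM) and SAM (20 uM) started a 2 h room-temperature reaction. Monomethylated product was quantified by antibody-based AlphaScreen chemiluminescence.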
JMJD2A Tudor: blocks the human JMJD2A Tudor domain; O75164; AlphaScreen JMJD2A-Tudor / H3K4me3 peptide binding; Potency, µM (series often up to 114 µM), without a hit: at the top dose activity change, negative = inhibition, actives largely listed as inhibitors; 390,000 compounds, 4.4% hits; also: potency is read from the fitted curve at half-maximal effect; % is scaled to controls: 0 for no effect and ±100 for the full control effect; nearly all actives have a fitted effect of over 50% in size
HP1b chromo inh: HP1-beta chromodomain-methylated histone interaction inhibition. AlphaScreen HP1-beta / biotin-H3K9me3 peptide binding. AID 540317. Potency, µM (titrated, usually from 114 µM), for the others: at the top dose activity change, negative = inhibition, hits mostly inhibitors. 390,000 compounds, 0.56% hits; also: potency is read from the fitted curve at half-maximal effect; nearly all actives have a fitted effect of over 70% in size
Target sequence (P83916 whole entry, looked up): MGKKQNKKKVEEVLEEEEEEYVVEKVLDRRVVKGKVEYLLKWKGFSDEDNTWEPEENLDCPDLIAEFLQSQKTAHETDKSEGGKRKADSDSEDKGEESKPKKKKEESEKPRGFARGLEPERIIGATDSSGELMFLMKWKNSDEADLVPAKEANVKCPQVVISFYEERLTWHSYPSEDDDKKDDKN
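Compound inhibition of the preformed complex between 50 nM HP1-beta and 50 nM biotinylated H3K9me3 peptide was read by AlphaScreen. Buffer was PBS pH 7.4 with 0.01% Tween-20. Incubations ran 30 min at room temperature, with 10 ug/mL donor/acceptor beads.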
CtBP-E1A blk: CtBP/E1A binding inhibition | AlphaScreen GST-E1A/His-CtBP binding, 1536-well; active compounds read low | activity change, % (test concentration not listed) | 340,000 compounds, 0.49% hits | AID 651724; in the data active = activity change below about -65%; inconclusive = mostly about -30% to -63%; also: % is scaled to controls: 0 for no effect and ±100 for the full control effect
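Protein mix (5X: 125 nM each GST-E1A, His-CtBP) was incubated with pinned compound 2 h at 37 deg C in dark, in 50 mM Tris pH 8.0 buffer with 300 mM NaCl. Glutathione donor and nickel acceptor beads followed; AlphaScreen signal read after 1 h.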
* = called active by the depositor; ? = inconclusive; nt = not tested or not shown; [ ] = dose if it differs, or a comment. A selection: hits, their analogues and other compounds. The true share with any hit is near 10%. Unless noted, calls follow the shape of the dose curve; as a rule, active = well fitted inhibition curve with a large enough effect; inconclusive = small, poorly fitted or top-dose-only effect; inactive = no such curve, though single readings can be large or run the other way.

SMILES	BAZ2B inh	Six1-Eya2 blk	G9a block	JMJD2A Tudor	HP1b chromo inh	CtBP-E1A blk
O=C(O)CN1CCCCC1	?	-0.5	?	-5.2%	12.4%	-6.4
CCc1nnc(NC(=O)c2cc(=O)c3cc(C)c(C)cc3o2)s1	-4.0%	nt	-8.1%[59 µM]	-2.1%	26.6%	nt
Cc1nnc(SCc2cc([N+](=O)[O-])cc3c2OCOC3)n(N)c1=O	-2.8%	-2.7	1.8%	-9.0%	40.9%	0.8
Cc1ccc(N2CC(C(=O)OCC(=O)c3c(N)n(CC(C)C)c(=O)n(C)c3=O)CC2=O)cc1 (stereo not drawn)	22.7%	3.6	10.0%[2.33 µM]	-9.5%	18.1%	-10.0
COc1cc(C2/C(=C(\O)c3cc(C)ccc3C)C(=O)C(=O)N2CCN(C)C)ccc1O (stereo not drawn)	-7.6%	6.6	50.1µM*	-11.6%	13.5%	2.7
COc1ccccc1N1N=C(c2ccc([N+](=O)[O-])cc2)CC1c1ccccc1 (stereo not drawn)	11.2µM*	?	22.4%[0.501 µM]	31.6µM*	?	?
COc1cc(NC(=O)CN(C)CCOc2ccccc2)c(C)cc1[N+](=O)[O-]	-23.7%	-13.3	-15.4%	?	27.7%	nt
Brc1ccc(/C=N/Nc2nc3ccccc3o2)cc1	-27.3%	-8.1	28.2µM*	-14.2%	44.5%	-12.8
Cc1nn(-c2ccccc2)c(Cl)c1/C=N/Nc1ccc(S(=O)(=O)Nc2ccccc2C(=O)O)cc1[N+](=O)[O-]	14.1µM*	-19.3	20µM*	50.1µM*	?	?
O=C(CSCc1ccco1)N1CCc2ccccc21	-26.8%	-4.4	70.8µM*	-23.8%	18.5%	-1.3
CC(=C/c1ccco1)/C=N/NC(=O)Cc1cccn1C	44.7µM*	-20.5	?	-14.9%[57.1 µM]	-3.5%	-7.2
Cc1ccc(S(=O)(=O)Cn2nnnc2CN2CCOCC2)cc1	-33.5%	2.3	-9.9%[59 µM]	-9.6%	51.4%	4.4
COc1cc(C)c(NC(=S)NCCCN2CCOCC2)cc1OC	-18.8%	2.8	35.5µM*	-3.4%[57.1 µM]	25.5%	8.1
COc1ccc(Cn2c(=O)[nH]c3cc(C(=O)NCCCN4CCCCCC4)ccc3c2=O)cc1	-23.6%	1.7	56.2µM*	14.1µM*	1.4%	-4.3
Cc1c(NC(=S)N/N=C/c2cc([N+](=O)[O-])ccc2O)c(=O)n(-c2ccccc2)n1C	5.62µM*	-88.2*	56.2µM*	28.2µM*	26.1%	nt
O=C(NCc1ccc(Cl)cc1)C1CCN(S(=O)(=O)c2ccc3c(c2)CCCN3C(=O)C2CCC2)CC1	1.3%	nt	7.2%[59 µM]	-4.5%	24.5%[57 µM]	nt
O=C(C1=C[C@@H]2[C@H]3C(=O)N(c4ccccc4Cl)C(=O)[C@H]3[C@@H](C(=O)c3ccc(Cl)cc3)N2C=C1)c1ccccc1	-38.8%	nt	8.91µM*	nt	nt	nt
OC(C#Cc1ccccn1)c1cccs1 (stereo not drawn)	7.08µM*	-27.2	-113.8%[12.7 µM]	44.7µM*	?	-15.5
NC(=O)[C@@H]1CCCCNc2c(F)cc([N+](=O)[O-])cc2C(=O)N[C@@H](CCCN=C(N)N)C(=O)NCC(=O)N1	-11.1%	-0.8	-15.6%	-25.4%	32.7%	nt
Cc1ccc(Cl)cc1N1CCN(S(=O)(=O)c2cn(C)cn2)CC1	-1.0%	-0.8	-0.4%	-14.1%	16.3%	-2.6
CCc1nnc(NC(=O)CN2CC(C)OC(C)C2)s1 (stereo not drawn)	-2.9%	-6.8	14.4%	-1.4%	13.5%	nt
CC(=O)c1ccc(N2CCN(CC(O)COC(c3ccccc3)c3ccccc3C)CC2)cc1 (stereo not drawn)	25.1µM*	-2.1	8.91µM*	4.47µM*	44.7µM*	2.6
C(=N\c1nccs1)/Nc1nccs1	79.4µM*	2.7	28.2µM*	35.5µM*	-77.3%	5.9
CC(=O)Nc1cc2c(=O)n(Cc3ccccc3)c(C)nc2cc1N1CCOCC1	?	5.7	50.1µM*	-17.0%	20.1%	-6.6
O=c1[nH]c(=S)c2[nH]cnc2[nH]1	nt	nt	nt	-10.8%[57.1 µM]	3.9%[57 µM]	nt
SMILES	BAZ2B inh	Six1-Eya2 blk	G9a block	JMJD2A Tudor	HP1b chromo inh	CtBP-E1A blk
Cc1ccccc1C(=O)OCc1cc(=O)n2nc(-c3cccs3)sc2n1	-13.2%	nt	19.1%[59 µM]	-29.7%	-5.8%	nt
Cc1cc(C)cc(NC(=O)Cn2nnc(C(=O)NCc3ccccc3Cl)c2N)c1	-2.6%	15.1	1.12µM*	-4.9%	42.8%	34.3
Cc1ccc2c(c1)c1c(c(=O)n(Cc3ccccc3)c(=O)n1CC(=O)Nc1ccccc1C)n2C	-5.2%	nt	-26.6%[59 µM]	-10.0%	26.8%	nt
O=C(O)c1cccc(Nc2ncnc3ccccc23)c1	?	4.4	-29.5%[12.7 µM]	79.4µM*	26.2%	9.9
COc1cc(CCC(=O)Oc2ccc(C(C)=O)cc2)cc(OC)c1OC	-4.5%	19.1	70.8µM*	-4.8%	33.2%	0.0
CO[C@@H]1C=CO[C@]2(C)Oc3c(C)c(O)c4c(O)c(c(C=NN5CCN(C)CC5)c(O)c4c3C2=O)NC(=O)C(C)=CC=C[C@H](C)[C@H](O)[C@H](C)[C@H](O)[C@H](C)[C@H](OC(C)=O)[C@H]1C	nt	nt	4.7%[21.5 µM]	nt	nt	nt
COc1cccc2cc(-c3nc(Nc4cccc(C)c4)sc3C)c(=O)oc12	5.0%	nt	-1.7%[59 µM]	-18.7%	18.9%	nt
Cc1nn(-c2ccccc2)c(OC(=O)c2ccc(Br)cc2)c1S(=O)(=O)c1ccccc1	?	nt	?	-36.0%	36.0%	nt
Cc1cc(C)cc(NC(=O)Cn2nnc(C(=O)NCc3ccc(F)cc3)c2N)c1	-14.3%	2.4	0.0%[59 µM]	10µM*	2.7%	-7.2
CC1CCc2sc(NC(=S)NC(=O)c3ccccc3)c(C#N)c2C1 (stereo not drawn)	?	-16.3	35.5µM*	-18.5%	-11.1%	-10.4
c1ccc(C2=Nn3c(nnc3-c3ccco3)SC2)cc1	-26.9%	?	31.6µM*	-23.6%	-15.1%	-28.8
CC(=O)c1cccc(NC(=O)c2ccc(-n3c(C)nnc3C)cc2)c1	1.0%	nt	4.2%[59 µM]	1.3%	12.6%[57 µM]	nt
C/C(=N\NC(=O)c1ccc(Cn2cc([N+](=O)[O-])cn2)o1)c1cccc(NC(=O)c2cccnc2)c1	-4.0%	?	-2.4%	-8.7%	25.9%	-16.0
CNC(=S)N(CCc1c(C)[nH]c2ccccc12)Cc1ccco1	?	-7.6	50.1µM*	?	?	-4.2
COc1ccc(O)c(/C=c2/sc3nc4cc(C)c(C)cc4n3c2=O)c1	-8.1%	-0.2	2.51µM*	?	?	5.3
Cc1nnc(NC(=O)c2ccc(S(=O)(=O)N3CC(C)OC(C)C3)cc2)o1 (stereo not drawn)	25.1µM*	-27.8	8.5%	2.82µM*	33.7%	-21.8
Oc1ccc2ccccc2c1N=Nc1ccccn1	3.98µM*	-84.2*	3.16µM*	35.5µM*	8.91µM*	-73.2*
CC(=O)c1cccc(N2Cc3ccccc3C2=NC(=O)CCl)c1	-35.4%	5.5	31.6µM*	35.5µM*	2.5%	3.5
CN(C)c1ccc(/C=C(\NC(=O)c2ccccc2)C(=O)NCc2cccnc2)cc1	-17.4%	-4.3	39.8µM*	-9.7%	-2.7%	-0.3

High-throughput results as filed in PubChem BioAssay.
